Measurements: PubChem BioAssay (EPA / NIEHS)
The source made the active and inactive calls. Rule for the calls: active = hit-call score of the fitted dose curve at least 0.9, where 1 is the maximum; inactive = score below 0.9.

Assay: APR_HepG2_NuclearSize_24hr: Apredica 24-hour HepG2 Assay for Nuclear Size (AID 2282907)
Details: high-content imaging, actives raise or lower the signal
Procedure: APR_HepG2_24hr is a cell-based, multiplexed-readout assay that uses HepG2, a human liver cell line, with measurements taken at 24 hours after chemical dosing in a 384-well plate.APR_HepG2_NuclearSize_24hr is one of 10 assay component(s) measured or calculated from the APR_HepG2_24hr assay. It is designed to make measurements of cell phenotype, a form of morphology reporter, as detected with fluorescence intensity signals by HCS Fluorescent Imaging technology.Data from the assay component APR_HepG2_NuclearSize_24hr was analyzed into 1 assay endpoint. This assay endpoint, APR_HepG2_NuclearSize_24hr, was analyzed with bidirectional fitting relative to DMSO as the negative control and baseline of activity. Using a type of morphology reporter, measures of all nuclear dna for gain or loss-of-signal activity can be used to understand the signaling at the nuclear-level. Furthermore, this assay endpoint can be referred to as a primary readout, because this assay has produced multiple assay endpoints where this one serves a signaling function. To generalize the intended target to other relatable targets, this assay endpoint is annotated to the cell morphology intended target family, where the subfamily is organelle conformation.
Cells were treated with dimethyl sulfoxide (DMSO) as a solvent control at a final concentration of 0.5% v/v or with compounds in DMSO with a resulting final DMSO concentration of 0.5% v/v. Compound treatment was done at concentrations of 0.39, 0.78, 1.56, 3.12, 6.24, 12.5, 25, 50, 100, and 200 uM in duplicate on each plate. Cells were treated with compounds for 1, 24, or 72 hr. Carbonyl […] m-chloro-phenylhydrazone (CCCP) and taxol were used as positive controls for mitochondrial function and cytoskeletal stability, respectively; DMSO served as the negative control for this experiment. Cells were fixed by the direct addition of 50 uL formaldehyde in Hank's Balanced Salt Solution (HBSS) to a final concentration of 3.7%. After incubation in the fixation medium for 30 min at room temperature (293-298 K), cells were rinsed twice with HBSS and treated with cell permeabilization buffer (16 uL of 0.5% Triton X-100) for 10 min at room temperature (293-298 K) before labeling. For mitochondrial membrane potential and mitochondrial measurements, pre-fixed cells were incubated with 50 uL of MitoTracker Red CMXRos (Invitrogen) at a concentration of 250 nM for 30 min before fixation. In the remaining cases, post-fixed cells were labeled by incubation with a multiplexed mixture of primary antibodies in HBSS for 60 min at room temperature (293-298 K) to detect immunoreactivity of c-Jun (1:500), phospho-histone H3 (1:100), phospho-histone H2A.x (1:200), p53 (1:400), alpha-tubulin (1:200) and Hoechst 33342 (2 ug/mL). Cells were labeled for multiplexed imaging on two separate plates: a) Hoechst 33342, MitoTracker Red, phospho-histone H3, and alpha-tubulin, and b) Hoechst 33342, phospho-histone H2A.x, and c-Jun. A final rinse with HBSS (50 uL) was performed before analysis. The primary and secondary antibodies for the proteins were phospho-histone H3 (rabbit anti-phospho-histone H3 and FITC-donkey anti-rabbit IgG), phospho-histone H2A.x (mouse anti-phospho-histone H2A.x and FITC-donkey anti-mouse IgG), c-Jun (rabbit anti-phospho-c-Jun and Cy3-donkey anti-rabbit IgG), p53 (sheep anti-p53 and Cy5-donkey anti-sheep IgG), alpha-tubulin (mouse anti-alpha-tubulin and Cy5-donkey anti-mouse IgG). These antibodies are available as the CellCiphr HepG2 assay kit (Millipore).Digital images of each well were captured using a Cellomics ArrayScan VTI (Thermo Scientific Cellomics) (0.8 NA objective, 0.63x optical coupler, and XF-93 filter set) at 20x magnification. The images were acquired using the autofocus feature of the ArrayScan instrument, which entails the following steps. First, the camera focuses on channel 1 (Hoechst 33342), where nuclei are identified. Second, a Z offset of 1 um is used for capturing mitochondria (MitoTracker Red). […]
With Oc1c(Cl)c(Cl)c(Cl)c(Cl)c1Cl the outcome was “inactive”.
For c1cc2ccc3cccc4ccc(c1)c2c34, the outcome was “inactive”.
In the case of C=CC(N)=O, the outcome is reported as “inactive”.
In the case of Cc1ccccc1O, the outcome is reported as “inactive”.
In the case of c1ccc(-c2ccccc2)cc1, the outcome is reported as “inactive”.
In the case of CCCCCCCCCC[N+](C)(C)CCCCCCCCCC, the outcome is reported as “inactive”.
In the case of C=CC(=O)NCNC(=O)C=C, the outcome is reported as “inactive”.
With CC(C)(c1ccccc1)c1ccc(O)cc1 the outcome was “inactive”.
For Clc1ccc(Cl)cc1, the outcome was “inactive”.
For CC#Cc1cc(C)nc(Nc2ccccc2)n1, the outcome was “inactive”.
In the case of CC1=C2C[C@H]3[C@@H](CC=C4C[C@@H](O)CC[C@@]43C)[C@@H]2CC[C@]12O[C@@H]1C[C@H](C)CN[C@H]1[C@H]2C, the outcome is reported as “inactive”.
In the case of Clc1ccc(C(Cl)(Cl)Cl)cc1, the outcome is reported as “inactive”.
With CCC(=O)O[C@H]1CC[C@H]2[C@@H]3CCC4=CC(=O)CC[C@]4(C)[C@H]3CC[C@]12C the outcome was “inactive”.
For Cc1cc(-c2ccc(N)c(C)c2)ccc1N, the outcome was “inactive”.
For CCCCCCOC(=O)c1ccccc1C(=O)OCCCCCC, the outcome was “inactive”.
In the case of Nc1ccc(-c2ccc(N)cc2)cc1, the outcome is reported as “inactive”.
With Cc1cccc(C)c1N the outcome was “inactive”.
With NS(=O)(=O)C(F)(F)C(F)(F)C(F)(F)C(F)(F)C(F)(F)C(F)(F)C(F)(F)C(F)(F)F the outcome was “inactive”.
In the case of Cc1cccc([N+](=O)[O-])c1, the outcome is reported as “inactive”.
For Oc1ccc(C(c2ccc(O)cc2)(C(F)(F)F)C(F)(F)F)cc1, the outcome was “inactive”.
For CC(C)C(=O)OCC(C)(C)C(OC(=O)C(C)C)C(C)C (stereo not given), the outcome was “inactive”.
With C[C@]12CCC(=O)C=C1CC[C@@H]1[C@@H]2CC[C@@]2(C)[C@H]1CC[C@]2(C)O the outcome was “inactive”.
For O=C(O)C(F)(F)C(F)(F)C(F)(F)C(F)(F)C(F)(F)C(F)(F)C(F)(F)C(F)(F)F, the outcome was “inactive”.
For Cc1cc(O)ccc1Cl, the outcome was “inactive”.
For O=C(NC(=O)c1c(F)cccc1F)Nc1cc(Cl)c(OC(F)(F)C(F)F)c(Cl)c1, the outcome was “inactive”.
In the case of COc1ccc(O)c(C(C)(C)C)c1, the outcome is reported as “inactive”.
With CCNc1nc(NC(C)C)nc(SC)n1 the outcome was “inactive”.
For CO/C=C(/C(=O)OC)c1ccccc1COc1cccc(C(F)(F)F)n1, the outcome was “inactive”.
For O=C(N[C@H]1CN2CCC1CC2)c1cc2ccoc2cn1, the outcome was “inactive”.
For Cc1ccc(O)c(C)c1, the outcome was “inactive”.
With Cc1ccccc1[N+](=O)[O-] the outcome was “inactive”.
With Cc1cc2c3c(c1)C(c1ccccc1)=N[C@@H](NC(=O)c1ccncc1)C(=O)N3CC2 the outcome was “inactive”.
For CCOC(=O)C(O)(c1ccc(Cl)cc1)c1ccc(Cl)cc1, the AC50 was 72.9 µM (active).
In the case of CCOCCOC(C)=O, the outcome is reported as “inactive”.
In the case of CCCCCCCCCc1ccc(O)cc1, the outcome is reported as “inactive”.
With Nn1cnnc1 the outcome was “inactive”.
For ClC1=C(Cl)[C@]2(Cl)[C@@H]3[C@@H]4C[C@@H]([C@H]5O[C@@H]45)[C@@H]3[C@@]1(Cl)C2(Cl)Cl, the outcome was “inactive”.
In the case of ClC1=C(Cl)[C@]2(Cl)[C@@H]3[C@@H](Cl)[C@H]4O[C@H]4[C@@H]3C1(Cl)C2(Cl)Cl, the outcome is reported as “inactive”.
With Oc1ccc(Cl)cc1Cl the outcome was “inactive”.
In the case of Clc1ccc(C(c2ccccc2Cl)C(Cl)(Cl)Cl)cc1 (stereo not given), the outcome is reported as “inactive”.
